# The supplement of paper PMC3545927
# The list shows a part of the results. The true hit rate is not given.
# Target: furin, P09958
# Assay: furin cleavage Z-score vs untreated control; higher = more cleavage, active = 3.5 or more, inactive = 1 or less, 8 variable residues between constant flanks
# Summary of the method: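 The cleavage Z-score was derived for purified furin acting on 8-mer peptides held on magnetic beads and fused to a cDNA oligonucleotide. Digests lasted 7.5, 15 or 30 min at 1:10 enzyme:substrate in 50 mM HEPES pH 7.5 with CaCl2 and NaCl. Sequencing counts of released DNA, log-transformed against furin-free reactions, were lowess-adjusted and scaled by median absolute deviation.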
# furin, P09958, sequence (P09958 whole entry): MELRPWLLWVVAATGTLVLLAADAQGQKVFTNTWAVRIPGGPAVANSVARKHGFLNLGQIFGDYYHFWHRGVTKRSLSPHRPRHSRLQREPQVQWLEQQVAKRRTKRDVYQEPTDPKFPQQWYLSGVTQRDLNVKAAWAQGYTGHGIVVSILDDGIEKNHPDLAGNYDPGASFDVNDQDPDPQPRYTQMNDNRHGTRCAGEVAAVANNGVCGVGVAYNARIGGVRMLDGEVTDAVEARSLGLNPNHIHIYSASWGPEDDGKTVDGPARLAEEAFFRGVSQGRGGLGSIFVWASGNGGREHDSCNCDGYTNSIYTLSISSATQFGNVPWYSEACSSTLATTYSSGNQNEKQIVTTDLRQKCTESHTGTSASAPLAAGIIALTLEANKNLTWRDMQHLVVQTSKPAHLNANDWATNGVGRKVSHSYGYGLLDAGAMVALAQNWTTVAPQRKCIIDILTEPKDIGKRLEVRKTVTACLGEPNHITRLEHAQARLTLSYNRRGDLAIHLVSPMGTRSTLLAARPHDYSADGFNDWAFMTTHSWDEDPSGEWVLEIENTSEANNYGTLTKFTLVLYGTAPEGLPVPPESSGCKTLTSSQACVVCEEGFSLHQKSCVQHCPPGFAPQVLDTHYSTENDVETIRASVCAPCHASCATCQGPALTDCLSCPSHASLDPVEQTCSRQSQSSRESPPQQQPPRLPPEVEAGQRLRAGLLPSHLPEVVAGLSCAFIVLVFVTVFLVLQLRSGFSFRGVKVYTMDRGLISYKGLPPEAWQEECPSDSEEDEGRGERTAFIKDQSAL
Sequence,furin cleavage Z-score (7.5 min),furin cleavage Z-score (15 min),furin cleavage Z-score (30 min)
CAYPYRLWHYAGNASASA [HC466],-1.33 (inactive),-2.06 (inactive),0.263 (inactive)
CASTPCSTHLAGNASASA [HC2538],-0.715 (inactive),0.257 (inactive),-0.443 (inactive)
CAYCWHYPPKAGNASASA [HC403],1.04,0.468 (inactive),2.44
CAHSRTIKRSAGNASASA [FS-1632],5.07 (active),6.15 (active),6.19 (active)
CATTPCSYSWAGNASASA [HC1889],-2.07 (inactive),0.349 (inactive),1.53
CAGPRLGVRAAGNASASA [HC181],-1.03 (inactive),0.21 (inactive),-0.871 (inactive)
CAGNEGCGWAAGNASASA [HC204],-0.525 (inactive),-0.206 (inactive),-0.116 (inactive)
CAGFHRRARAAGNASASA [FS-239],4.46 (active),3.84 (active),4.12 (active)
CAGNRRRARAAGNASASA [FS-126],9.62 (active),8.76 (active),7.27 (active)
CAQDVLKEVKAGNASASA [HC1403],-1.57 (inactive),-2.35 (inactive),-1.62 (inactive)
CAITAEAAGRAGNASASA [HC1251],0.707 (inactive),-1.39 (inactive),-1.45 (inactive)
CARDRRGCFAAGNASASA [FS-2253],-0.438 (inactive),-0.0621 (inactive),0.916 (inactive)
CARQRRGCFRAGNASASA [FS-2446],1.29,2.53,4.76 (active)
CARQRREMVAAGNASASA [FS-2589],4.84 (active),5.77 (active),5.19 (active)
CARQRRGFHHAGNASASA [FS-2365],0.595 (inactive),4.95 (active),6.76 (active)
CARQRRLLAAAGNASASA [FS-3042],-1.14 (inactive),-0.921 (inactive),0.324 (inactive)
CARQRRPTGPAGNASASA [FS-2511],-1.58 (inactive),-0.922 (inactive),0.378 (inactive)
CARQRRGTGAAGNASASA [FS-2762],3.78 (active),4.54 (active),4.93 (active)
CANGSWHLNSAGNASASA [HC369],-0.0133 (inactive),2.38,0.739 (inactive)
CAHREVPCHRAGNASASA [HC2435],-0.316 (inactive),1.36,2.65
CAVTKLPLAVAGNASASA [HC1460],-0.671 (inactive),-0.455 (inactive),0.174 (inactive)
CARTPCSGSWAGNASASA [HC1833],-0.828 (inactive),-0.942 (inactive),-0.629 (inactive)
CADQERKARYAGNASASA [FS-758],-0.446 (inactive),0.477 (inactive),0.913 (inactive)
CASGGPLLCPAGNASASA [HC743],0.483 (inactive),-0.364 (inactive),-1.12 (inactive)

Sequence,furin cleavage Z-score (7.5 min),furin cleavage Z-score (15 min),furin cleavage Z-score (30 min)
CANKFRTKRYAGNASASA [FS-695],9.46 (active),8.84 (active),7.04 (active)
CAKYSRSYRYAGNASASA [FS-937],-0.221 (inactive),-0.443 (inactive),0.667 (inactive)
CASGGRTKRYAGNASASA [FS-191],8.8 (active),10.7 (active),9.18 (active)
CARVTAILSSAGNASASA [HC1132],1.14,0.277 (inactive),-0.773 (inactive)
CARAARSRGAAGNASASA [FS-2324],-0.759 (inactive),-0.113 (inactive),-0.259 (inactive)
CARGPRAVSTAGNASASA [FS-2334],0.54 (inactive),0.906 (inactive),1.4
CARAARGTIGAGNASASA [FS-2879],-0.0204 (inactive),-0.846 (inactive),0.286 (inactive)
CARRVRIVSRAGNASASA [FS-1923],-0.897 (inactive),0.174 (inactive),1.35
CARAARHVVAAGNASASA [FS-1988],0.916 (inactive),2.53,4.88 (active)
CARRSRSPRTAGNASASA [FS-3069],8.32 (active),10.6 (active),7.67 (active)
CARCPRQVSTAGNASASA [FS-3216],4.16 (active),3.66 (active),6.67 (active)
CARRSRDVSCAGNASASA [FS-2519],4.17 (active),5.01 (active),5.69 (active)
CARRSRSSYTAGNASASA [FS-3070],-0.67 (inactive),0.865 (inactive),2.05
CARRSRKVGSAGNASASA [FS-2455],-0.487 (inactive),0.947 (inactive),0.792 (inactive)
CADFEVVTSTAGNASASA [HC2287],0.0621 (inactive),-1.1 (inactive),-1.43 (inactive)
CASRSRSPRPAGNASASA [FS-1283],-0.34 (inactive),0.132 (inactive),-0.275 (inactive)
CAEVPCHTPSAGNASASA [HC2378],0.816 (inactive),0.745 (inactive),1.13
CAAGYSGGDIAGNASASA [HC1647],-1.51 (inactive),-1.76 (inactive),-1.36 (inactive)
CARAARVPRTAGNASASA [FS-1476],7.67 (active),5.53 (active),4.3 (active)
CARAARRAAGAGNASASA [FS-1678],-0.697 (inactive),-0.053 (inactive),-1.33 (inactive)
CARRSRNVSTAGNASASA [FS-2083],1.86,4.41 (active),5.4 (active)
CARRFRVVSGAGNASASA [FS-1774],0.247 (inactive),-0.792 (inactive),-0.178 (inactive)
CARAARFAKTAGNASASA [FS-1885],-1.44 (inactive),0.407 (inactive),0.00762 (inactive)
CARRSRSSSRAGNASASA [FS-2600],0.0891 (inactive),0.74 (inactive),0.299 (inactive)
